Hits are enriched below; roughly 2.9% of the tested compounds scored in any of these assays.
Beta2AR agonist – human beta-2 adrenergic receptor agonism by FAP | response, % (concentration not given with the values) | Am2.2-beta2AR cells, FAP receptor internalization, flow cytometry | P07550 | 340,000 tested, 0.43% active;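 active = response above a set limit, near 3 SD of response in nonfluorescent compounds, cut at about 42% in these data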
Target sequence (P07550 whole entry, looked up): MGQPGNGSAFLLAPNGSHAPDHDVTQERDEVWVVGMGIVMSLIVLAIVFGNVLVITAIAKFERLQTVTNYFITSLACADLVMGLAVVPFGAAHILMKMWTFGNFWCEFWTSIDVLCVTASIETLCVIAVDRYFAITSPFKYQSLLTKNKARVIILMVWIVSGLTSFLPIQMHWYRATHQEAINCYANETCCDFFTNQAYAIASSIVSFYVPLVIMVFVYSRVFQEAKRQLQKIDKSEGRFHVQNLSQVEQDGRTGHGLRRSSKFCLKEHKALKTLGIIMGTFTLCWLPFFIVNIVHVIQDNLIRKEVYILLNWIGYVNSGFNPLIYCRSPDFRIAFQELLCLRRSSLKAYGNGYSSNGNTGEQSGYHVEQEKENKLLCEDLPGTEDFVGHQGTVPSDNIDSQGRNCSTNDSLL
MEKK2 WT-MEK5 – raises or lowers MEK5 binding to wildtype human MEKK2 PB1 domain; 290,000 tested, 1.1% active; binding response (% of control), % at 10 µM; Q9Y2U5; bead flow cytometry, Alexa488-MEK5 binding to MEKK2 WT; actives lie on both sides; AID 1531; in the data active = binding response below about 67% or above about 130%
MEKK3 PB1 HTS – modulators (inhibitors or enhancers) of MEK5 binding to human MEKK3 PB1 domain | bead-based flow cytometry, Alexa488-MEK5 binding to MEKK3; actives lie on both sides; 0 = blocked by unlabeled MEK5, 100 = vehicle | binding response (% of control), % at 10 µM | 290,000 tested, 1.4% active | AID 1529;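 active = binding response more than 3 SD above or below the average of its plate-row segment, actives on both sides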;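 also: Alexa488 bead fluorescence after subtracting the streptavidin-only scavenger bead signal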
GRK2 inh – human GRK2 inhibition via aptamer displacement; bead flow cytometry, FAM-aptamer displacement from GRK2; 330,000 tested, 0.59% active; AID 488847; inhibition of aptamer binding, % at 10 µM;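 active = inhibition of aptamer binding above 40%, roughly 3 SD of noise, on plates passing a quality check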;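 also: median bead fluorescence of bound FAM aptamer so fluorescent compounds give negative values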
MEKK2mut PB1 HTS – signal of MEK5 binding to mutant human MEKK2 PB1 domain | bead flow cytometry, Alexa488-MEK5 binding to MEKK2 mutant | percent response, % at 10 µM | 290,000 tested, 0.35% active; in the data active = percent response above about 24%, passing the limit was not always enough
MEKK2wt confirm – raises or lowers MEK5 binding to wildtype human MEKK2, retest; shares compounds with MEKK3 PB1 HTS; bead flow cytometry, Alexa488-MEK5 binding to MEKK2 WT; actives lie on both sides; binding response (% of control), % at 10 µM; 5,900 tested, 2.4% active; in the data active = binding response below about 16% or above about 210%; inactive = in between
MEKK2mut confirm – signal of MEK5 binding to mutant human MEKK2, retest. shares compounds with MEKK3 PB1 HTS. bead flow cytometry, Alexa488-MEK5 binding to MEKK2 mutant. percent response, % at 10 µM. 5,900 tested, 2% active. AID 1893; in the data active = percent response mostly above about 71%, no sharp cut-off; inactive = mostly below about 38%;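 also: higher means compound restores mutant binding toward wildtype level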
MEKK3-MEK5 inh – MEKK3-MEK5 PB1 inhibition, single concentration confirmation; shares compounds with MEKK3 PB1 HTS; binding response (% of control), % at 10 µM; 5,900 tested, 1.8% active; bead flow cytometry, Alexa488-MEK5 binding to MEKK3; hits give low values;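 active = binding response below 72% of control, or above a set upper limit, though filed actives all read lower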;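 also: lower values mean stronger disruption of MEK5 binding to MEKK3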
Hits are given with their value; – = inactive; · = no result given; ! = repeats disagree; [ ] = dose if it differs, or a comment.

SMILES | Beta2AR agonist | MEKK2 WT-MEK5 | MEKK3 PB1 HTS | GRK2 inh | MEKK2mut PB1 HTS | MEKK2wt confirm | MEKK2mut confirm | MEKK3-MEK5 inh
Cc1csc(=O)n1CC(=O)OCC(=O)NCc1ccc(F)cc1 | – | · | · | – | · | · | · | ·
CCOC(=O)C(CC(=O)c1ccccc1)CC(=O)c1ccccc1 | – | – | – | – | – | · | · | ·
Cc1nn(C)c(C)c1NC(=O)CSc1nc(Cc2ccccc2)nc2c1cnn2-c1ccccc1 | – | – | 74[inhibitor] | – | – | – | – | –
COc1ccc(S(=O)(=O)N2CC(C(=O)O)Oc3ccc(Cl)cc32)cc1 (configuration not stated) | – | – | – | – | 36.0 | – | – | –
CCCn1c(=O)c2ccccc2n2c(SCc3nc4ccccc4s3)nnc12 | – | -2.0[inhibitor] | 1.0[inhibitor] | – | – | – | – | –
COc1cc(/C=C2\C(=O)NN(c3ccccc3)C2=O)ccc1OCC(N)=O | · | – | 134 | – | – | – | – | –
O=C(NCC(=O)N(c1ccc(F)cc1)C(C(=O)NC1CCCC1)c1cccnc1)c1cccs1 (configuration not stated) | – | – | – | – | – | · | · | ·
COc1ccc(-n2cccc2/C=C2/NC(=O)N(c3cccc(Cl)c3)C2=O)cc1 | – | – | 130 | – | – | – | – | –
COc1ccc(N2CCN(CCCNC(=O)c3cc4sccc4n3C)CC2)cc1 | – | 148 | – | – | – | – | – | –
CCCNC(=O)C(Cc1ccccc1F)NC(=O)c1ccc(C#N)cc1 (configuration not stated) | – | · | · | – | · | · | · | ·
CC(CC(=O)Nc1ccc(F)cc1)S(=O)(=O)c1ccc2c(c1)NC(=O)CO2 (configuration not stated) | – | – | – | – | – | · | · | ·
O=C1c2cccc3cccc(c23)C(=O)N1CCN1CCN(CC(O)COc2ccc3ccccc3c2)CC1 (configuration not stated) | – | 149.0 | – | – | – | – | – | –
COc1ccc(-n2nc(C(=O)NCc3ccco3)c3c4ccccc4n(C)c3c2=O)cc1 | – | – | – | – | – | · | · | ·
CCN1/C(=C/C=C/C=C/C=C/c2sc3ccccc3[n+]2CC)Sc2ccccc21 | – | 72.0[inhibitor] | 30.0[inhibitor] | – | – | – | – | 61.0
CSc1ccc(/C=C2/C(=N)N3N=C(CC(=O)N4CCCC4)SC3=NC2=O)cc1 | – | – | – | – | – | · | · | ·
CCCNC(=O)Cc1c(C)oc2ccccc12 | – | – | 130 | – | – | – | – | –
C/C(=N/NC(=O)c1ccoc1C)c1ccc(N2CCOCC2)cc1 | – | – | 131 | – | – | – | – | –
O=C(C[C@H]1C/C=C\CC[C@@H](Cc2ccc(F)cc2)C(=O)OC[C@H]2CCCN2C1=O)NCCO | – | · | · | – | · | · | · | ·
N=c1oc2ccc3ccccc3c2cc1-c1nc(-c2ccccc2)cs1 | – | – | 146 | – | – | – | – | –
COc1ccccc1C(c1nnnn1CC1CCCO1)N1CCC(C(N)=O)CC1 (configuration not stated) | – | – | 74[inhibitor] | – | – | – | – | –
O=[N+]([O-])c1ccccc1CN1CCN(c2ncccn2)CC1 | – | – | – | – | – | · | · | ·
CC(C)NCC(O)COc1ccc(Br)cc1 (configuration not stated) | – | – | – | – | – | · | · | ·
O=C1OC(c2ccc3ccccc3c2O)(c2ccc3ccccc3c2O)c2ccccc21 | – | · | · | · | · | · | · | ·
CN(C)S(=O)(=O)c1cccc(NC(=O)c2cccc(S(=O)(=O)N3CCCCC3)c2)c1 | – | · | · | – | · | · | · | ·
CCOC(=O)C1=NN(c2ccccc2)C2C(=O)N(c3ccccc3OC)C(=O)C12 (configuration not stated) | – | – | – | – | – | · | · | ·
SMILES | Beta2AR agonist | MEKK2 WT-MEK5 | MEKK3 PB1 HTS | GRK2 inh | MEKK2mut PB1 HTS | MEKK2wt confirm | MEKK2mut confirm | MEKK3-MEK5 inh
CCCCCCCCCC[N+](C)(C)CC/C=C1/c2ccccc2Sc2ccc(Cl)cc21 | – | 291 | – | – | 147 | 321 | 172 | –
COc1cc2c(cc1OC)CN(C(=O)c1ccco1)CC2 | – | – | 143.0 | – | – | – | – | –
N#Cc1ccccc1S(=O)(=O)N1CCN(C(=O)CCNS(=O)(=O)c2ccc(Cl)cc2)CC1 | – | · | · | · | · | · | · | ·
CCOc1ccc(C(c2c(NC(=O)c3ccccc3)sc(C)c2C)N2CCN(C)CC2)cc1 (configuration not stated) | – | – | – | – | – | · | · | ·
Cc1ccc(SCC(=O)N2CCN(S(=O)(=O)c3cccs3)CC2)cc1 | – | · | · | – | · | · | · | ·
CCN(CC)c1ccc(-n2c(O)c(C=C3N=c4ccccc4=N3)sc2=S)cc1 | – | – | 153 | – | – | – | – | –
COc1ccc(NC(=O)N(Cc2cccs2)Cc2cc3cc4c(cc3[nH]c2=O)OCO4)cc1 | · | – | 137 | – | – | – | – | –
O=C1NC2=C(C(=O)CCC2)C(c2ccccc2)N1 (configuration not stated) | – | – | – | – | – | · | · | ·
CCCCn1c(N)c(N(CC(C)C)C(=O)CSCc2ccc(Cl)c(Cl)c2)c(=O)[nH]c1=O | – | · | · | – | · | · | · | ·
O=C(c1cc(Cl)nc2ccccc12)N(Cc1nnc(-c2ccccc2Cl)o1)C1CC1 | – | – | – | – | – | · | · | ·
C[C@@H]1NC(=O)c2cc([N+](=O)[O-])cc(I)c2OCC[C@@H](C(N)=O)NC(=O)[C@H](CCCCN)NC1=O | – | – | – | – | – | · | · | ·
CCN(CC)CCNC(=S)Nc1ccc2nc(N3CCCC3)cc(C)c2c1 | – | – | – | – | – | · | · | ·
C/C(N)=C(/C#N)C(=O)COC(=O)c1ccncc1 | – | – | 135 | – | – | – | – | –
COC(=O)c1cc(C(=O)N2CCc3ccccc32)cc([N+](=O)[O-])c1 | – | – | – | – | – | · | · | ·
O=C(CCNC(=O)OCc1ccccc1)NC1CCCCC1 | – | – | 135.0 | – | – | – | – | –
O=C(NCCN1CCN(c2ccccc2)CC1)c1ccccc1F | – | – | – | – | – | · | · | ·
COc1cccc(OC)c1C(=O)Nc1cccc(-n2cnnn2)c1 | – | – | – | – | – | · | · | ·
Cc1cn(C2CCCCC2)c(=O)[nH]c1=O | – | · | · | · | · | · | · | ·
CC1C=CCC2C(=O)N(c3ccc(OC(=O)c4ccco4)cc3)C(=O)C12 (configuration not stated) | – | – | 161.0 | – | – | – | – | –
COc1cccc(CN2C(=O)CCC2(C)C(=O)NCCc2ccc(OC)c(OC)c2)c1 (configuration not stated) | – | – | – | – | – | · | · | ·
